From PubChem BioAssay (NCI)
About 83,000 compounds went through this panel and 20% of them were active in at least one assay; those are over-represented in the sample as a whole.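 Percent growth is the endpoint: 0 to 100 indicates growth inhibition (40 means 60% inhibition), 0 means no net growth, and negative values indicate cell death.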 Activity calls are given as the source filed them. Rule for the calls: active = growth percent below 10; inactive = the rest.

Legend:
Test in all cases: NCI-60 one-dose screen, 48 h (100 = growth as untreated, 0 = no growth, -100 = all killed)
Settings in all cases: 10 µM unless noted
[1] = system: DU-145 prostate
[2] = system: K-562 leukemia
[3] = system: MALME-3M melanoma
[4] = system: MDA-MB-231 breast
[5] = system: RXF 393 renal
[6] = system: SF-268 CNS
[7] = system: SF-295 CNS
[8] = system: SF-539 CNS
[9] = system: UACC-257 melanoma
[10] = system: M14 melanoma
[11] = system: HCT-15 colon
[12] = system: HT29 colon
[13] = system: SNB-75 CNS
[14] = system: SNB-19 CNS
[15] = system: U251 CNS
[16] = system: PC-3 prostate
[17] = system: SK-MEL-5 melanoma
[18] = system: UACC-62 melanoma
[19] = system: LOX IMVI melanoma
[20] = system: SK-MEL-28 melanoma

Measured: growth

O=C(/C=C/c1ccc(C(F)(F)F)cc1)c1ccc(Nc2nc(NCCO)nc(NCCO)n2)cc1
active: [12] 5.46% | [15] -21.2% | [19] -44.2%
inactive: [1] 52.9% | [2] 11.7% | [3] 66.2% | [4] 71% | [5] 74.2% | [6] 54% | [7] 44.6% | [8] 29.3% | [9] 80.8% | [10] 65.4% | [11] 45.5% | [13] 55.8% | [14] 56.7% | [16] 48.7% | [17] 76.5% | [18] 79.1% | [20] 94.9%

C[C@@H]1C[C@@H]([C@@H](CC2CC(=O)NC(=O)C2)OC(=O)CC(=O)c2ccccc2)C(=O)[C@@H](C)C1
inactive: [1] 11.8% | [2] 17.7% | [4] 17.5% | [6] 15.6% | [10] 10.9% | [12] 10.4% | [13] 17.8% | [14] 18.9% | [15] 14.7% | [16] 12.3% | [18] 11.2% | [19] 11.3% | [20] 13.5%
active: [3] -0.912% | [5] -13.7% | [7] 4.68% | [8] 5.1% | [9] -4.59% | [11] 8.97% | [17] 7.03%

CCOc1cc(/C=C/C(=O)CC(=O)/C=C/c2ccc(OC(=O)CNCCN(CC)CC)c(OCC)c2)ccc1OC(=O)CNCCN(CC)CC
active: [1] -44.3% | [2] -10.8% | [3] -39.9% | [4] 5.09% | [5] -79.4% | [6] 3.21% | [7] -18.4% | [8] -58.1% | [10] -14.5% | [11] -59.1% | [12] -88% | [13] -15.1% | [15] -60.1% | [16] -18.5% | [17] -90.1% | [18] -70.9% | [19] -82.3% | [20] -57.1%
inactive: [9] 23.6% | [14] 11.4%

O=c1[nH]c(N2CCC(Cc3ccccc3)CC2)nc2sc3c(c12)CCCC3
inactive: [1] 107% | [2] 110% | [3] 102% | [4] 106% | [5] 104% | [6] 95.2% | [7] 94.6% | [8] 105% | [9] 85.4% | [10] 100% | [11] 101% | [12] 83.8% | [13] 89.4% | [14] 106% | [15] 91.7% | [16] 72.7% | [17] 102% | [18] 98.1% | [19] 97.4% | [20] 115%

O=C(CC(C(=O)c1ccccc1)N1CCN(Cc2ccccc2)CC1)c1ccccc1 (stereo not given)
inactive: [1] 86.2% | [2] 19.5% | [3] 110% | [4] 96% | [5] 95% | [6] 106% | [7] 109% | [8] 93.8% | [9] 93.7% | [10] 77.9% | [11] 57% | [12] 54.7% | [13] 91.7% | [14] 99.4% | [15] 74.9% | [16] 93.8% | [17] 103% | [18] 101% | [19] 73.4% | [20] 112%

COc1ccc2nc(-c3ccc(Cl)cc3)cc(-c3nnc(SCC(=O)Nc4ccc(C(C)=O)cc4)n3-c3ccccc3)c2c1
inactive: [1] 105% | [2] 104% | [3] 92.9% | [4] 86.8% | [5] 102% | [6] 87.3% | [7] 102% | [8] 85.4% | [9] 110% | [10] 93.8% | [11] 101% | [12] 78.6% | [13] 81% | [14] 105% | [15] 101% | [16] 87.3% | [17] 103% | [18] 97.7% | [19] 105% | [20] 107%

Cc1ccc(C(=O)Cc2ccccc2)c(O)c1
inactive: [1] 101% | [2] 98.8% | [3] 115% | [4] 103% | [5] 115% | [6] 97.6% | [7] 107% | [8] 102% | [9] 108% | [10] 110% | [11] 102% | [12] 110% | [13] 97.8% | [14] 95.4% | [15] 98.9% | [16] 99.8% | [17] 108% | [18] 90.4% | [19] 98% | [20] 117%

COc1cc(/C=C\C(C)=N\Nc2ccccc2)ccc1O
inactive: [1] 102% | [2] 56.1% | [3] 127% | [4] 76.8% | [5] 108% | [6] 76.4% | [7] 85.5% | [8] 88.1% | [9] 79.2% | [10] 97.5% | [11] 75.4% | [12] 108% | [13] 98.7% | [14] 103% | [15] 90.5% | [16] 67.2% | [17] 95% | [18] 69.8% | [19] 73.1% | [20] 120%

Cc1ccc2nc(-c3ccc(N(C)C)c(Br)c3)cn2c1
inactive: [1] 93.7% | [2] 29% | [3] 116% | [4] 92.9% | [5] 62.8% | [6] 78.2% | [7] 90.5% | [8] 65.9% | [9] 90.7% | [10] 78.6% | [11] 33.9% | [12] 72.8% | [13] 103% | [14] 99.4% | [15] 49.1% | [16] 53.7% | [17] 77.9% | [18] 66.6% | [19] 56.3% | [20] 93.3%

Cc1sc2nc(NCCc3cccs3)[nH]c(=O)c2c1C
inactive: [1] 94.7% | [2] 82.5% | [3] 98.7% | [4] 92.5% | [5] 78.9% | [6] 95.4% | [7] 82.8% | [8] 91.4% | [9] 72% | [10] 82.9% | [11] 59.6% | [12] 85.1% | [13] 90.1% | [14] 90.2% | [15] 75.8% | [16] 71.9% | [17] 90.8% | [18] 63.1% | [19] 88.7% | [20] 100%

CC(C)N(Cc1ccccc1)c1c(S)ssc1=S
inactive: [1] 10.7% | [2] 15.1% | [6] 28.8% | [10] 17.6% | [11] 10.4% | [14] 20.9% | [18] 34.1% | [19] 10.1% | [20] 21.8%
active: [3] -4.76% | [4] 2.92% | [5] -17.4% | [7] -5.63% | [8] 2.54% | [9] 5.96% | [12] 3.11% | [13] -2.3% | [15] 5.51% | [16] 1.17% | [17] -75.9%

Cc1ccc(-c2csc(N)n2)cc1
inactive: [1] 123% | [2] 94.4% | [3] 124% | [4] 96.6% | [5] 110% | [6] 101% | [7] 110% | [8] 102% | [9] 79.9% | [10] 102% | [11] 99.9% | [12] 93.6% | [13] 93.2% | [14] 98.1% | [15] 92.9% | [16] 91.2% | [17] 97.1% | [18] 99% | [19] 101% | [20] 110%

CCCCCCC(CC#N)(CCC)CCCC (stereo not given)
inactive: [1] 121% | [2] 106% | [3] 100% | [4] 106% | [5] 106% | [6] 115% | [7] 39.5% | [8] 85.3% | [9] 104% | [10] 110% | [11] 108% | [12] 111% | [13] 88.7% | [14] 100% | [15] 104% | [16] 92.2% | [17] 105% | [18] 101% | [19] 89.8% | [20] 104%

BrC1CC(Br)c2c1c1c(c3c2C(Br)CC3Br)C(Br)CC1Br (stereo not given)
inactive: [1] 115% | [2] 80.9% | [3] 95.7% | [4] 98.5% | [5] 80.3% | [6] 111% | [7] 103% | [8] 92% | [9] 105% | [10] 97.7% | [11] 97.6% | [12] 86.7% | [13] 68.6% | [14] 98.7% | [15] 88.7% | [16] 81.5% | [17] 99.8% | [18] 82.4% | [19] 73.7% | [20] 119%

C[C@H](C(=O)N[C@@H](Cc1ccc(-c2ccccc2)cc1)C(=O)NC1CC(C)(C)N(C)C(C)(C)C1)c1ccc(-c2ccccc2)c(F)c1
active: [1] -83.1% | [2] -56.9% | [3] -71.5% | [4] -68.5% | [5] -73.2% | [6] -70.9% | [7] -66% | [8] -79.5% | [9] -66.2% | [10] -82.6% | [11] -81.2% | [12] -76.2% | [13] -29% | [14] -72.6% | [15] -74.7% | [16] -70.5% | [17] -94.7% | [18] -57.6% | [19] -83.8% | [20] -73%

COc1cc(/C=C/C(=O)C(C(=O)/C=C/c2ccc(OC(=O)CCNc3nnc(C)s3)c(OC)c2)C(=O)CCNc2nnc(C)s2)ccc1OC(=O)CCNc1nnc(C)s1
active: [1] -14.5% | [2] -11.8% | [3] -29.7% | [4] -4.77% | [5] -70.2% | [7] 2.23% | [8] -15.8% | [10] -2.91% | [11] -43.2% | [12] -69% | [13] -13.6% | [16] -16.4% | [17] -22.6% | [18] -67.6% | [19] -68.7% | [20] -15.6%
inactive: [6] 19.8% | [9] 46.5% | [14] 32.7% | [15] 11.1%
